The list is not random: actives were taken first. Their share in the collection is about 9.4%.
ELG1 repair inh: qHTS screen for small molecules that inhibit ELG1-dependent DNA repair in human embryonic kidney (HEK293T) cells expressing luciferase-tagged ELG1; HEK293T ELG1-luciferase reporter, luminescence, 16 h; DNA damage induced by 5-fluorouridine; AID 504467, 2011; Potency, µM (doses to about 46.1 µM), for inactives: at the top dose activity change, negative = inhibition, usual class: inhibitors; actives 2.3% (n = 330,000); also: % is scaled to controls: 0 for no effect and ±100 for the full control effect; nearly all actives have a fitted effect of over 55% in size
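Reporter activity after DNA damage by 5-fluorouridine is monitored. Compound-treated cells incubate 16 hr at 37 °C, then ONE-Glo is added for 30 min before luminescence reading.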
ELG1 genotoxic: qHTS screen for small molecules that induce genotoxicity in human embryonic kidney (HEK293T) cells expressing luciferase-tagged ELG1; AID 504466, 2011; HEK293T ELG1-luciferase reporter, luminescence, 16 h; Potency, µM (top dose mostly 46 µM), for inactives: at the highest dose activity change, positive = activation, actives largely listed as activators; actives 1.3% (n = 330,000); also: % of control where 0% means no effect; nearly all actives have a fitted effect of over 60% in size
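Genotoxic stress is detected as increased luminescence from luciferase-tagged ELG1 in HEK293T cells, measured with ONE-Glo after a 16 hr treatment at 37 °C.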
SMN2 splice enh: qHTS Assay for Enhancers of SMN2 Splice Variant Expression; HEK293 SMN2-luciferase splicing reporter, luminescence, 30-36 h; actives 2.8% (n = 210,000); AID 1458, 2008; Potency, µM (titrated, usually from 46.1 µM), for inactives: top-dose activity change, positive = activation, most hits filed as activators; also: % of control where 0% means no effect; nearly all actives have a fitted effect of over 55% in size
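qHTS luciferase splicing reporter: luminescence rises when SMN2 exon 7 is included in transfected HEK293 cells. Compound exposure lasted 30-36 h at 37C, with 4.5 mM final sodium butyrate as control, followed by a ONE-Glo read.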
NPC1 promoter act: qHTS Assay for NPC1 Promoter Activators; Huh7 NPC1 promoter luciferase reporter, 24 h; actives 2.4% (n = 320,000); Potency, µM (highest dose often 9.22 µM), for inactives: at the top dose activation, hits mostly activators; AID 485313, 2010; also: % of control where 0% means no effect; nearly all actives have a fitted effect of over 60% in size
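Readout is luciferase luminescence, reflecting NPC1 promoter activation in stably transfected Huh7 cells after 24 h compound exposure at 37 °C in reduced-serum medium with 10% FBS.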
Rab9 promoter act: qHTS Assay for Rab9 Promoter Activators. Huh7 Rab9 promoter-luciferase reporter, luminescence, 24 h. Potency, µM (highest dose often 9.22 µM), for inactives: at the highest dose activation, negative = inhibition, hits mostly activators. actives 2.8% (n = 320,000). AID 485297, 2010; also: % of control where 0% means no effect; nearly all actives have a fitted effect of over 60% in size
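Luminescence read-out: Huh7 cells stably expressing Rab9-luciferase, treated 24 h with compound at 37 °C, then lysed with luciferase reagent for 10 min at ambient before reading.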
FLuc counter: qHTS profiling assay for firefly luciferase inhibitor/activator using purifed enzyme and Km concentrations of substrates (counterscreen for miR-21 project) | Potency, µM (highest dose often 57.5 µM), inactives show top-dose activity change, negative = inhibition, actives largely listed as inhibitors | Luciferin 4-monooxygenase (Photinus pyralis), P08659 | actives 6.9% (n = 360,000) | purified FLuc, Km substrates, luminescence inhibition;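 also: plate controls were vehicle for no effect and reference inhibitor for full effect; nearly all actives have a fitted effect of over 55% in size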
Target sequence (P08659 whole entry, looked up): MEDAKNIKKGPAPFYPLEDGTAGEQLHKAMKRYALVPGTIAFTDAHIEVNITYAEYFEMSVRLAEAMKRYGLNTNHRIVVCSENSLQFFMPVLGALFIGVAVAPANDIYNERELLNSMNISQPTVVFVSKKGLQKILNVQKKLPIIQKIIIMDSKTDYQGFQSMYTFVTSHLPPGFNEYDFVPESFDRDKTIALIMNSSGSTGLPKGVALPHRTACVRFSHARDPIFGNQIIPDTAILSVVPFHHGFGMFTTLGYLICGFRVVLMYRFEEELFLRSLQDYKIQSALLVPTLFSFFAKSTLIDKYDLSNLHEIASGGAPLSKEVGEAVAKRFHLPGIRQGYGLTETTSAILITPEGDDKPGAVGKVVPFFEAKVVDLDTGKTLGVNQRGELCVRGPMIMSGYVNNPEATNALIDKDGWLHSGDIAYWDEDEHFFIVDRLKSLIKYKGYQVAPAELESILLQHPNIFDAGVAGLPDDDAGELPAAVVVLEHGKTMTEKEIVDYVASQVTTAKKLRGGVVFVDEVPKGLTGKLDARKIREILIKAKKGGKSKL
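Purified P. pyralis luciferase, 10 nM final, with Km-level 10 uM D-luciferin and 10 uM ATP in 50 mM Tris acetate pH 7.5, 10 mM Mg acetate, 0.01% Tween-20, 0.05% BSA; 6-point qHTS titration about 60 µM downward; luminescence read.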
Active calls of the source: *; ? = inconclusive; . = not tested or not shown; [ ] = dose if it differs, or a comment. Calls follow the shape of the dose curve; as a rule, active = well fitted curve in the direction sought with a large enough effect; inconclusive = small, poorly fitted or top-dose-only effect, or another doubt; inactive = no such curve, though single readings can be large; an effect the other way counts as inactive or inconclusive. Potency is read from the fitted curve at half-maximal effect.

SMILES | ELG1 repair inh | ELG1 genotoxic | SMN2 splice enh | NPC1 promoter act | Rab9 promoter act | FLuc counter
CN(C)c1ccc(N=Nc2ccc(S(=O)(=O)O)cc2)c2ccccc12 | -4% | -8% | 6% | -1% | 2% | 17µM*
CC1=CC(C)C(C[N+]2(C)CCCCC2)C(C)C1 (centres undefined) | -4% | -3% | . | -1% | -9% | 0%
O=C(c1ccccc1)c1c[nH]c2cc3c(cc2c1=O)OCCO3 | ? | 16% | 22µM* | 22% | ? | ?
COc1ccc(-c2nnc(SCC(=O)Oc3ccc(C)cc3)o2)cc1 | 12% | 0% | 8% | 0% | 0% | ?
COc1ccc(NC(=O)/C=C/c2cc(Br)ccc2OC)cc1 | ? | -7% | -1% | 12% | 6% | ?
CSc1ccc(CCNC(=O)Cn2ncn3c(cc4ccccc43)c2=O)cc1 | . | . | 10% | . | . | 3%
NC(=O)c1ccccc1N/C=C/C(=O)c1ccco1 | ? | 5.2µM* | 11µM* | ? | 3.2µM* | 9.5µM*
Cc1ccccc1Cn1ccc(NC(=O)c2cnn3c(C(F)(F)F)cc(-c4ccco4)nc23)n1 | 7.9µM* | -21% | -39% | -11% | -2% | -3%
CC(C)CC[n+]1ccccc1/C=C/c1ccc(N(C)C)cc1 | ? | -11% | . | -40% | -41% | 3%
COc1ccccc1NC(=O)CSc1nncn2c1cc1sccc12 | . | . | . | . | . | -2%
O=Cc1cnc(N2CCCCC2)s1 | 29% | 4% | 9% | -3% | 1% | -1%
N#C/C(=N\Nc1ccc(Cl)cc1)C(N)=S | 9.2µM* | -16% | . | -11% | -14% | 19µM*
CCOC(=O)c1c(C)oc2c1c1c(c3ccccc32)OCN(Cc2cccnc2)C1 | ? | 15µM* | -73% | 3% | 5% | 27µM*
CCOc1ccc(NC(=O)CSc2nnc(-c3ccco3)n2C)cc1 | -18% | 9% | -31% | -2% | 3% | -3%
Cc1c(Cl)cccc1NC(=O)CN1C(=O)c2ccccc2Sc2ncccc21 | . | . | . | . | . | -7%
Cc1ccc2oc(-c3cc(NC(=O)c4ncn[nH]4)ccc3O)nc2c1 | -11% | 0% | . | -3% | 2% | 2.7µM*
COc1ccc2nc(NC(=O)c3cc(=O)c4ccccc4o3)sc2c1 | . | . | 21% | . | . | 1.7µM*
CCn1c(=O)c([N+](=O)[O-])c(N2CCSCC2)c2ccccc21 | 6.5µM* | -7% | . | -15% | -26% | -4%
Cc1ccsc1/C=N/NC(=O)c1nnn(-c2nonc2N)c1C(C)C | 6% | -1% | . | -3% | -1% | 17µM*
COc1ccc(S(=O)(=O)N2CCC(C(=O)Nc3nccs3)CC2)cc1 | ? | ? | . | 2.8µM* | ? | 12µM*
O=C(O)c1cc(O)c2c(c1)[C@H]([C@H]1c3cc(C(=O)O)cc(O)c3C(=O)c3c(O[C@@H]4OC(CO)C(O)C(O)C4O)cccc31)c1cccc(O[C@@H]3OC(CO)C(O)C(O)C3O)c1C2=O (some centres undefined) | . | . | -17% | . | . | .
COc1cccc(NC(=O)Cn2nnc(-c3nc(-c4ccccc4)no3)c2N)c1 | . | . | . | . | . | -9%
CCN(CC)C(=S)SCC(=O)c1ccc(Br)cc1 | ? | ? | ? | ? | ? | 19µM*
O=c1c2sc3ccccc3c2n(Cc2ccc(F)cc2)c(=O)n1Cc1ccco1 | . | . | -6% | . | . | 0%
COc1cc(C(=O)N/N=C/c2ccc3c(c2)c2ccccc2n3C)ccc1O | -16% | -9% | . | -15% | 0% | 11µM*
SMILES | ELG1 repair inh | ELG1 genotoxic | SMN2 splice enh | NPC1 promoter act | Rab9 promoter act | FLuc counter
O=[N+]([O-])c1ccc(-c2cnc3ccccc3n2)cc1 | ? | ? | . | 3.2µM* | ? | ?
Cc1cccc(NC(=O)Nc2ccc(C#N)cc2)n1 | -13% | -34% | 11µM* | 18% | 4% | -15%
O=[N+]([O-])c1cccnc1Oc1ccc(C2SCCS2)cc1 | ? | ? | . | ? | ? | 21µM*
CCOc1cc(C(=O)NCCc2csc(-c3ccc(C)cc3)n2)cc(OCC)c1OCC | . | . | . | . | . | -15%
COc1ccc(NC(=O)CN2C(=O)CSc3ccc(S(=O)(=O)N(C)C)cc32)cc1OC | . | . | . | . | . | -3%
CC1(C)Cc2nc3sc4c(SCC(=O)NCc5ccco5)ncnc4c3cc2CO1 | ? | 2.1µM* | ? | -2% | ? | 5.4µM*
Fc1ccccc1SCc1nnc(-c2ccccc2Br)o1 | ? | 2.9µM* | 2.8µM* | 0.71µM* | 0.35µM* | 0.95µM*
Cc1ccc(C2(c3noc(CN4CCC(c5ccncc5)CC4)n3)CCCC2)cc1 | 16µM* | 1% | . | -8% | -20% | 4%
C[Si](C)(c1ccc(C(=O)O)cc1)c1ccc(C(=O)O)cc1 | . | . | -8%[9.22 µM] | . | . | .
Cc1cc(C(C)(C)C)cc(CNC2CCCCC2)c1O | . | . | -4%[9.22 µM] | . | . | .
Cc1c2cnn(CC(=O)N3CCN(c4ccccc4)CC3)c(=O)c2c(C)n1Cc1ccccc1Cl | . | . | -1% | . | . | -16%
Cc1cccc2nc(COc3ccc(-c4ccccc4)cc3)cn12 | ? | 10% | . | 26% | ? | 11µM*
CCS(=O)(=O)c1ncc(N(Cc2ccco2)Cc2sccc2C)c(C(=O)Nc2cc(C)ccc2C)n1 | . | . | . | . | . | 0%
COC(=O)Cc1c(C)c2ccc(OC(C)C)cc2oc1=O | ? | 18% | . | ? | 3.2µM* | 15µM*
O=C(Nc1ccc2c(c1)OCO2)c1ccccc1 | ? | ? | . | 1.8µM* | 1.1µM* | 9.5µM*
CN(c1ncnc(N)c1[N+](=O)[O-])C1CCS(=O)(=O)C1 (centres undefined) | ? | -15% | -13% | 4% | 7% | -1%
CCOc1ccc(N(C(=O)c2snc(C(N)=O)c2N)C(C(=O)NCC2CCCO2)c2ccc(C)o2)cc1 (centres undefined) | 15% | 0% | . | 0% | 1% | 13µM*
O=C1c2[nH]nc(-c3ccccc3O)c2C(c2cccc(OCc3ccccc3)c2)N1CCCO (centres undefined) | . | . | -3% | . | . | -1%
CC(=O)Nc1nnc(SCc2cc(=O)c3cccc(Cl)c3[nH]2)s1 | . | . | . | . | . | -9%
